Source: PubChem (National Center for Advancing Translational Sciences (NCATS))
Most compounds without a hit are left out; they make up all but 18% or so of the library.
TDP1 cell CPT: qHTS for Inhibitors of human tyrosyl-DNA phosphodiesterase 1 (TDP1): qHTS in cells in presence of CPT; Potency, µM (series often up to 46.2 µM), usual class: inhibitors; chicken DT40 Tdp1-/-;hTDP1 cells + 20 nM CPT, ATP luminescence, 48 h; hit rate 12% among 420,000; further: nearly all actives have a fitted effect of over 55% in size
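Chicken DT40 Tdp1-/- cells complemented with human TDP1, 400 cells/well, exposed to compounds plus 20 nM camptothecin for at least 48 h at 37 C; viability read as ATP content by CellTiter-Glo luminescence.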
TGFb SMAD3 inh: qHTS for Inhibitors of TGF-b. HepG2 CAGA-GFP TGF-b/SMAD3 reporter, GFP fluorescence, 18 h; TGF-beta stimulated, 500 pg/mL final. Potency, µM (series often up to 46.1 µM), hits mostly inhibitors. hit rate 1.2% among 410,000; further: nearly all actives have a fitted effect of over 65% in size
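Read-out: total well GFP (ex488/em500-530) summed from mean per-cell fluorescence. Cells: HEPG2 CAGA-GFP, 1% FBS DMEM, 18 h at 37 degrees C with 500 pg/mL final TGF-beta. Unstimulated wells served as the full-inhibition control; stimulated DMSO wells = 0%.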
HepG2 tox: qHTS for Inhibitors of TGF-b: Cytotox Counterscreen; HepG2 CAGA-GFP viability, ATP luminescence, 18 h; hit rate 0.76% among 410,000; Potency, µM (highest dose often 46.1 µM), most hits filed as cytotoxic
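HepG2 CAGA-GFP cells (1000/well, DMEM with 1% FBS) received compound, then TGF-beta at 500 pg/mL final, and were incubated 18 hours at 37 degrees C. Viability was read by CellTiter-Glo luminescence. Media-only wells were set as complete cell-killing and DMSO as no toxicity.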
TDP1 cell noCPT: qHTS for Inhibitors of human tyrosyl-DNA phosphodiesterase 1 (TDP1): qHTS in cells in absence of CPT; DT40 Tdp1-/- hTDP1 cells, no CPT, ATP luminescence, 48 h; Potency, µM (highest dose often 46.2 µM), hits mostly inhibitors; hit rate 15% among 420,000; AID 686978, 2013; further: nearly all actives have a fitted effect of over 55% in size
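Camptothecin absent (DMSO only). Human TDP1-complemented DT40 knockout cells, 400 cells/well, 37 °C for minimum 48 hr; ATP measured via CellTiter-Glo, 30 min dark incubation, luminescence.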
TDP1 inh: qHTS Assay for Inhibitors of Tyrosyl-DNA Phosphodiesterase (TDP1); Tyrosyl-DNA phosphodiesterase 1 (Homo sapiens), Q9NUW8; recombinant TDP1, AlphaScreen DNA substrate cleavage; Potency, µM (top dose mostly 130 µM), most hits filed as inhibitors; hit rate 0.28% among 350,000; further: nearly all actives have a fitted effect of over 40% in size
Target sequence (Q9NUW8 whole entry, looked up): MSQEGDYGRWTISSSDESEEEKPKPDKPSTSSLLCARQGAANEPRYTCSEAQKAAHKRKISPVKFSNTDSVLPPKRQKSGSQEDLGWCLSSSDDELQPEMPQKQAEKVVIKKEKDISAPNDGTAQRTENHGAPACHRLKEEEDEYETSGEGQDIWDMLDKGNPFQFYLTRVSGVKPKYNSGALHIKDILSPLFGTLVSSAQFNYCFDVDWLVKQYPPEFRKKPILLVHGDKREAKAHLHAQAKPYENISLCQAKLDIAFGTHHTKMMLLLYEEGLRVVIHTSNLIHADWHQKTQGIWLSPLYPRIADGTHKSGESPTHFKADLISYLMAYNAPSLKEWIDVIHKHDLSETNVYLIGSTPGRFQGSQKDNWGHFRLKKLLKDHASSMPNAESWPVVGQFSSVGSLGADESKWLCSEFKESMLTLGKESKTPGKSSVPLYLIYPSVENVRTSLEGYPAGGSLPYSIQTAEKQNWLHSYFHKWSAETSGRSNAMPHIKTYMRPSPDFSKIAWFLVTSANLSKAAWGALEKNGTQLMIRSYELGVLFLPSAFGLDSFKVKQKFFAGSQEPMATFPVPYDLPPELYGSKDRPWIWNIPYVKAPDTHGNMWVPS
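Compounds were preincubated with Tdp1 (1 nM final) for 15 min at room temperature before substrate (15 nM final) started a 5 min reaction; beads (10 ug/ml final) were then added for 10 min before AlphaScreen detection.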
IL1B secr inh: qHTS for Inhibitors of Inflammasome Signaling: IL-1-beta AlphaLISA Primary Screen | AID 743279, 2014 | THP-1 LPS/ATP IL-1B secretion, AlphaLISA, 16 h; hits give low values | activity change, % at 57.5 µM | hit rate 4.7% among 360,000; in the data active means activity change below about -50%; inconclusive means mostly about -30% to -49%
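THP-1 cells pretreated 1 hr with compounds (up to 57.5 uM final), then stimulated with LPS (250 ng/mL final) plus ATP (1.25 mM final); secreted IL-1B measured by AlphaLISA after 16 hr, decreased signal indicating inhibition.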
Hits are given with their value; 0 = inactive; ? = inconclusive; - = not tested or not shown; [ ] = another dose, or the depositor's remark. Unless noted, the call rests on the fitted dose curve; in most records, active means well fitted curve in the direction sought with a large enough effect; inconclusive means small, poorly fitted or top-dose-only effect, or another doubt; inactive means no such curve, though single readings can be large; an effect the other way counts as inactive or inconclusive.

SMILES	TDP1 cell CPT	TGFb SMAD3 inh	HepG2 tox	TDP1 cell noCPT	TDP1 inh	IL1B secr inh
Cc1cc(C)nc(SCC(=O)Nc2ccc3c(c2)OCO3)n1	0	0	0	0	0	-83.0
COc1ccc2c(c1)c(=O)c(C(=O)c1ccc(Cl)cc1)cn2CC(=O)Nc1ccc2c(c1)OCO2	0	0	0	0	0	-
CC(C)Cn1c(N)c(C(=O)COC(=O)c2cccn2C)c(=O)n(C)c1=O	15µM	0	0	16µM	0	0
COc1ccccc1CNC(=O)c1sccc1C	0	0	0	0	0[0.0935 µM]	0
CCNc1nc(SCCOc2ccc(Br)cc2)nc(N(C)C)n1	?	0	0	15µM	-	0
O=C(Nc1cccc(-c2ccc(N3CCOCC3)nn2)c1)c1ccccc1Cl	0	0	0	0	0	0
C/C(=N\NC(=O)c1cc(-c2ccc(Br)s2)[nH]n1)c1ccncc1	0	0	0	?	-	?
COc1ccc(Cl)cc1NC(=O)C1CCCN(c2ncnc3onc(C)c23)C1 (stereo not drawn)	18µM	?	0	23µM	0	-
CCN(C(=O)c1cn(C)c(=O)c2cc(OC)c(OC)cc12)c1ccccc1C	0	0	0	0	0	0
CCOc1ccc(NC(=O)c2ccc3nc(C(C)C)oc3c2)cc1	21µM	?	0	16µM	0	-
N[C@@H](Cc1ccc(O)cc1)C(=O)Nc1ccc2ccccc2c1	0	0	0	0	0	0
O=C(Nc1ccc(N2CCOCC2)cc1)c1cc2c(s1)CCCC2	?	0	0	?	0	-79
CCC1CC=CC2C1C(=O)N(Cc1ccccc1)C2c1ccc2ccccc2c1 (stereo not drawn)	-	0	0	-	0	-
O=C(NC1CCS(=O)(=O)C1)c1cccs1 (stereo not drawn)	0	0	0	0	0	0
COc1ccc(CCNC(=O)C2CCN(C(=O)c3ccccc3C)CC2)cc1	?	0	0	18µM	-	0
COc1cccc(N2CCN(C(=O)c3cc4c(=O)n(Cc5ccco5)ccc4nc3C)CC2)c1	16.4µM	0	0	16.4µM	0	-
CN(Cc1ccc(F)cc1)C(=O)c1cccc(S(=O)(=O)N2CCN(Cc3ccccc3)CC2)c1	21µM	0	0	13µM	0	-61
CC(C)c1ccc(NC(=S)N2CCN(Cc3ccccc3)CC2)cc1	?	?	0	26µM	0	0
CCN(C(=O)CCNC(=O)Cn1cnc2ccccc2c1=O)c1cc(OC)ccc1OC	0	0	0	0	0[12.3 µM]	-
O=C(NCCc1nc2ccccc2n1Cc1ccc(F)cc1)c1ccco1	0	0	0	?	0	-
CC(C)(C)C1CCc2c(sc(NC(=O)CCC(=O)O)c2C(=O)Nc2ccccc2C(F)(F)F)C1 (stereo not drawn)	16µM	?	16µM	21µM	-	-
C=CCOc1ccccc1CN1CCC(Cc2ccccc2)CC1	?	0	0	?	-	-86.1
COc1ccc([C@H]2[C@H]3C=CC[C@@H](C)[C@@H]3C(=O)N2Cc2ccccc2)cc1Cl	?	?	0	16.4µM	0	0
COc1cccc(/C=N/n2cnc3cc(C)c(C)cc32)c1OC	0	?	0	?	-	-
COCCCn1c(SCc2cccc(C(F)(F)F)c2)nc2cc(OC)c(OC)cc2c1=N	?	0	0	0	0	0
SMILES	TDP1 cell CPT	TGFb SMAD3 inh	HepG2 tox	TDP1 cell noCPT	TDP1 inh	IL1B secr inh
CC(CCc1ccccn1)C(=O)c1ccccc1 (stereo not drawn)	0	0	0	0	-	0
COc1cc(/C=N/NC(=O)c2ccc(CN3c4cccc5cccc(c45)S3(=O)=O)cc2)cc(OC)c1O	?	?	0	16µM	0	0
COCCN1C(=O)C(=O)/C(=C(/O)c2ccc(S(=O)(=O)N3CCCCC3)cc2)C1c1ccc(OC)cc1 (stereo not drawn)	0	0	0	0	0	0
COc1ccc(-n2ncc(C(C)NS(=O)(=O)c3cccs3)c2C)cc1 (stereo not drawn)	0	0	0	?	0	0
COCCNc1nc2c(c(=O)n(C)c(=O)n2C)n1Cc1cccc(C)c1	6.5µM	0	0	7.3µM	0	0
COc1ccc2cc(C(=O)C3CCCN(C(=O)c4cncs4)C3)ccc2c1 (stereo not drawn)	18µM	?	0	12µM	0	0
COc1ccc(N2CCN(C(=O)NC3CC(=O)N(c4ccc(OC)cc4)C3)CC2)cc1 (stereo not drawn)	?	0	0	0	0	0
CCOC(=O)c1c(C)n(C)c2ccc(O)c(CN(CC)CC)c12	?	?	0	?	0	0
CCc1ccc(C(=O)c2cncc(Br)c2)cc1	10µM	0	0	8.2µM	0	0
COc1ccc(NC(=O)C2(C)CCN2Cc2ccc(OC)c3ccccc23)cc1OC (stereo not drawn)	?	0	0	23µM	-	0
Cc1onc(-c2ccccc2Cl)c1C(=O)N(C)Cc1ccccc1	?	0	0	?	-	0
O=C(Oc1cccc(Cl)c1)N1CCOCC1	0	0	0	0	-	0
COc1cc(/C=N/Nc2nncc3ccccc23)cc(OC)c1OC	21µM	0	0	12µM	-	0
CCn1c(SCC(=O)Nc2ccccc2C(=O)OC)nnc1-c1ccoc1C	0	0	0	29µM	0	0
CC1(c2nnnn2-c2ccc3c(c2)OCCO3)CCC(=O)N1Cc1cccnc1 (stereo not drawn)	0	-	-	0	-	0
O=C(Nc1cccc2ncccc12)c1cccc(Br)c1	0	0	0	0	-	0
CSc1cccc(NC(=O)CN(c2ccc(C)cc2C)S(C)(=O)=O)c1	0	0	0	?	0	0
CCCN(CCC)Cc1cc(=O)oc2ccc3ccccc3c12	?	?	0	?	-	0
Cc1ccc(CNC(=O)c2ccc(-n3c(C)cc4c3CCCC4)cc2)cc1	?	0	0	?	0	-
